We go through 1 molecule from the supplement of paper PMC8728848.

Only a selection was taken, and the strongest signals are over-represented in it overall.

What all share (assay): glycan array binding signal (z-score within array); higher = stronger binding
Holding throughout (settings): glycan notation: IUPAC condensed, linker removed

Experiment [1] deals with Fuc(a1-2)Gal(b1-3)GlcNAc(b1-3)[Fuc(a1-2)Gal(b1-3)GlcNAc(b1-6)]GalNAc. Summed up:
(§1)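 Glycan array data came from 3228 arrays in the Consortium for Functional Glycomics database, and only arrays with an available protein sequence were kept. Glycan names were put into IUPAC-condensed notation, and columns mapping to the same glycan were averaged. The binding signal is a within-array Z-score, averaged across arrays of one protein sequence run at different concentrations or buffers and across linkers. A negative Z-score can be read as non-binding.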

For experiment [2], the target named is Fuc(a1-2)Gal(b1-3)[Fuc(a1-4)]GlcNAc(b1-3)[Gal(b1-4)GlcNAc(b1-6)]Gal(b1-4)Glc. The method, boiled down:
as §1

Experiment [3] addresses Fuc(a1-2)Gal(b1-4)GlcNAc(b1-3)Gal(b1-4)GlcNAc(b1-3)Gal(b1-4)GlcNAc. The method, boiled down:
as §1

For experiment [4], the target named is Fuc(a1-2)Gal(b1-4)GlcNAc(b1-6)GalNAc. The method, boiled down:
as §1

Experiment [5] has as its target Fuc(a1-2)[Gal(a1-3)]Gal(b1-3)GlcNAc(b1-2)Man(a1-3)[Fuc(a1-2)[Gal(a1-3)]Gal(b1-3)GlcNAc(b1-2)Man(a1-6)]Man(b1-4)GlcNAc(b1-4)[Fuc(a1-6)]GlcNAc. The method, boiled down:
as §1

In experiment [6] the target is Fuc(a1-2)[Gal(a1-3)]Gal(b1-3)GlcNAc(b1-6)GalNAc. Summed up: as §1
Experiment [7] addresses Fuc(a1-2)[GalNAc(a1-3)]Gal(b1-3)GlcNAc(b1-3)GalNAc. The method, boiled down:
as §1

For experiment [8], the target named is Fuc(a1-3)[Gal(b1-4)]GlcNAc(b1-2)Man(a1-3)[Fuc(a1-3)[Gal(b1-4)]GlcNAc(b1-2)Man(a1-6)]Man(b1-4)GlcNAc(b1-4)GlcNAc. The method, boiled down: as §1
Experiment [9] concerns the target Gal(a1-3)Gal(b1-3)GlcNAc(b1-2)Man(a1-3)[Gal(a1-3)Gal(b1-3)GlcNAc(b1-2)Man(a1-6)]Man(b1-4)GlcNAc(b1-4)GlcNAc. The method, boiled down: as §1
Experiment [10] has as its target Gal(a1-3)Gal(b1-3)[Fuc(a1-4)]GlcNAc(b1-2)Man(a1-3)[Gal(a1-3)Gal(b1-3)[Fuc(a1-4)]GlcNAc(b1-2)Man(a1-6)]Man(b1-4)GlcNAc(b1-4)GlcNAc. The method, boiled down:
as §1

In a further experiment the target is Gal(b1-2)Gal. Summed up:
as §1

A further experiment addresses Gal(b1-3)Gal. The method, boiled down:
as §1

Experiment [11] deals with Gal(b1-3)GalNAc(a1-3)[Fuc(a1-2)]Gal(b1-4)GlcNAc. The method, boiled down: as §1
Experiment [12] addresses Gal(b1-3)GlcNAc(a1-6)Gal(b1-4)GlcNAc. Summed up: as §1
The target of experiment [13] is Gal(b1-3)[Fuc(a1-4)]GlcNAc(b1-6)GalNAc. Summed up:
as §1

The target of experiment [14] is Gal(b1-3)[GlcNAc(b1-6)]GalNAc. The method, boiled down:
as §1

The target in experiment [15] is Gal(b1-4)GlcNAc(b1-2)Man(a1-3)[Gal(b1-4)GlcNAc(b1-2)Man(a1-6)][GlcNAc(b1-4)]Man(b1-4)GlcNAc(b1-4)[Fuc(a1-6)]GlcNAc. Summed up:
as §1

Experiment [16] deals with Gal(b1-4)GlcNAc(b1-2)Man(a1-3)[GlcNAc(b1-2)Man(a1-6)]Man(b1-4)GlcNAc(b1-4)GlcNAc. The method, boiled down: as §1
Experiment [17] deals with Gal(b1-4)GlcNAc(b1-2)[Gal(b1-4)GlcNAc(b1-4)]Man(a1-3)[GlcNAc(b1-4)][Gal(b1-4)GlcNAc(b1-2)[Gal(b1-4)GlcNAc(b1-6)]Man(a1-6)]Man(b1-4)GlcNAc(b1-4)GlcNAc. The method, boiled down: as §1
For experiment [18], the target named is Gal(b1-4)GlcNAc(b1-3)Gal(b1-3)GalNAc. The method, boiled down: as §1
In experiment [19] the target is Gal(b1-4)GlcNAc(b1-3)Gal(b1-4)GlcNAc(b1-2)[Gal(b1-4)GlcNAc(b1-3)Gal(b1-4)GlcNAc(b1-6)]Man(a1-6)[Gal(b1-4)GlcNAc(b1-3)Gal(b1-4)GlcNAc(b1-2)Man(a1-3)]Man(b1-4)GlcNAc(b1-4)[Fuc(a1-6)]GlcNAc. The method, boiled down: as §1
The target in experiment [20] is Gal(b1-4)GlcNAc(b1-3)Gal(b1-4)GlcNAc(b1-3)Gal(b1-4)GlcNAc(b1-2)Man(a1-3)[Gal(b1-4)GlcNAc(b1-3)Gal(b1-4)GlcNAc(b1-3)Gal(b1-4)GlcNAc(b1-2)Man(a1-6)]Man(b1-4)GlcNAc(b1-4)GlcNAc. The method, boiled down:
as §1

Experiment [21] concerns the target Gal(b1-4)GlcNAc(b1-3)Gal(b1-4)GlcNAc(b1-3)Gal(b1-4)GlcNAc(b1-2)Man(a1-3)[Gal(b1-4)GlcNAc(b1-3)Gal(b1-4)GlcNAc(b1-3)Gal(b1-4)GlcNAc(b1-2)Man(a1-6)]Man(b1-4)GlcNAc(b1-4)[Fuc(a1-6)]GlcNAc. The method, boiled down:
as §1

B1: AntigenI/IIC123 (Streptococcus mutans), C9E3B4 (protein)
chain: MASMTGGQQMGRIHFHYFKLAVQPQVNKEIRNNNDINIDRTLVAKQSVVKFQLKTADLPAGRDETTSFVLVDPLPSGYQFNPEATKAASPGFDVTYDNATNTVTFKATAATLATFNADLTKSVATIYPTVVGQVLNDGATYKNNFTLTVNDAYGIKSNVVRVTTPGKPNDPDNPNNNYIKPTKVNKNENGVVIDGKTVLAGSTNYYELTWDLDQYKNDRSSADTIQKGFYYVDDYPEEALELRQDLVKITDANGNEVTGVSVDNYTNLEAAPQEIRDVLSKAGIRPKGAFQIFRADNPREFYDTYVKTGIDLKIVSPMVVKKQMGQTGGSYENQAYQIDFGNGYASNIIINNVPKINPKKDVTLTLDPADTNNVDGQTIPLNTVFNYRLIGGIIPADHSEELFEYNFYDDYDQTGDHYTGQYKVFAKVDITFKDGSIIKSGAELTQYTTAEVDTAKGAITIKFKEAFLRSVSIDSAFQAESYIQMKRIAVGTFENTYINTVNGVTYSSLEHHHHHH
As to B1, the “glycan array binding signal (z-score)” value in [1] was 3.07; in experiment [2], -0.704; in experiment [3] it was -0.137; in experiment [4], 3.81; in [5], 0.417; in experiment [6], -1.42. Besides, the “glycan array binding signal (z-score)” value in experiment [7] is 2.85; in experiment [8], -0.441; in experiment [9], 3.54; in experiment [10] it was 3.25; with Gal(b1-2)Gal it was -0.762; with Gal(b1-3)Gal it was -1.1. Further, the “glycan array binding signal (z-score)” value was -0.841 in [11]; -1.82 in [12]; 1.06 in [13]; 0.715 in experiment [14]; -1.3 in experiment [15]; -0.939 in [16]. For the same molecule, the “glycan array binding signal (z-score)” value was 0.437 in [17]; 0.003 in [18]; 4.84 in experiment [19]; 2.33 in experiment [20]; 3.9 in experiment [21].
